# Bioassay records from PubChem BioAssay.
# RGS16-Gao HTS: modulators of RGS16 binding to Galphao, primary screen, biochemical, human proteins, multiplexed bead flow cytometry. Regulator of G-protein signaling 16 (Homo sapiens) + Guanine nucleotide-binding protein …. bead-based flow cytometry RGS16-Galphao binding, fluorescence; actives lie on both sides. binding response (% of control), % at 10 µM. 220,000 tested, 0.38% active. AID 1441, 2008;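 note: Galphao activated by GDP with aluminum fluoride before binding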
# RGS8-Gao reg: RGS8-Galphao binding modulators, primary screen, biochemical, multiplexed bead flow cytometry; 220,000 tested, 0.34% active; response (percent of control binding), % at 10 µM; actives lie on both sides; Guanine nucleotide-binding protein G(o) subunit alpha (Homo sapiens), P09471; in the data active = response below about 60% or above about 140%; inactive = in between;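 note: Galphao activated as the GDP aluminium fluoride complex binding bead-coupled RGS8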
# Target sequence (P09471 whole entry, looked up): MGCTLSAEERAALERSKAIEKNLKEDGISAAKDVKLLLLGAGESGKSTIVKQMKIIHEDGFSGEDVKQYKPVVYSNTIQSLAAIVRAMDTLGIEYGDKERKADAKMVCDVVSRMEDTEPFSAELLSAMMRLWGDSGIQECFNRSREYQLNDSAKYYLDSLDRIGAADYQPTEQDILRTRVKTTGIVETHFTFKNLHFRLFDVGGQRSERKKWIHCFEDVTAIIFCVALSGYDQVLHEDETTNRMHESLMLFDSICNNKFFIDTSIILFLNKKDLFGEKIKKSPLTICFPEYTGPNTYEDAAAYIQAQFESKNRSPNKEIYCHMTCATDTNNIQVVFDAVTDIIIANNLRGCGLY
# RGS7-Gao: RGS7-Galphao binding modulators, primary screen, biochemical, multiplexed bead flow cytometry; actives lie on both sides; 220,000 tested, 0.35% active; Guanine nucleotide-binding protein G(o) subunit alpha (Homo sapiens), P09471; binding response (% of control), % at 10 µM; in the data active = binding response below about 49% or above about 150%; inconclusive = no clear call, values can overlap the other calls; inactive = in between;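 note: fluorescent Galphao held in activated GDP-AlF4 state binding bead-coupled RGS7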
# Avidin bead fluor: green autofluorescence of compounds with avidin beads – biophysical, 488/530 nm, flow cytometry, artefact control, profiling panel | 220,000 tested, 0.38% active | fluorescence (KMESF) at 10 µM | compound fluorescence 488/530 nm; hits give high values; in the data active = fluorescence above about 47
# GSH fluor: compound fluorescence on glutathione beads, profiling panel, artefact control, biophysical, 488/530 nm, flow cytometry | GSH beads flow cytometry, compound fluorescence 488/530 nm; hits give high values | fluorescence (KMESF) at 10 µM | 190,000 tested, 0.25% active | AID 1776, 2009; in the data active = fluorescence above about 89;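 note: glutathione beads carrying GST-tagged Bcl family fusion proteins plus one bare bead set; values are compound well signal with DMSO vehicle wells as background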
# RGS4-Gao reg: modulators of RGS4 binding to Galphao, primary screen, biochemical, multiplexed bead flow cytometry | Guanine nucleotide-binding protein G(o) subunit alpha (Homo sapiens), P09471 | actives lie on both sides | binding response (% of control), % at 10 µM | 220,000 tested, 0.33% active | AID 1415, 2008; in the data active = binding response below about 49% or above about 150%; inactive = in between;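 note: fluorescent Galphao activated with aluminum fluoride binding bead-coupled RGS4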
# RGS4-Gao HTS: modulators of RGS–Galpha-o binding, primary screen, biochemical, multiplexed beads, flow cytometry, RGS4/7/8/16/19; RGS4–Galpha-o binding response, % at 10 µM; 1,600 tested, 99% active; multiplexed bead flow cytometry; shares compounds with RGS16-Gao HTS;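 note: fluorescently labeled Galpha-o bound to GDP with aluminium fluoride binding biotinylated RGS beads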
# Biotin-avidin: disruption of biotin probe capture by avidin, counter-screen for RGS protein interaction modulators, biochemical, flow cytometry, bead-based; shares compounds with RGS16-Gao HTS; streptavidin beads, fluorescein-biotin binding; inhibition, % at 10 µM; 1,700 tested, under 10 active; AID 1783, 2009;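 active = inhibition above 50%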;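 note: median green fluorescence of gated singlet beads compared with DMSO control wells; 0% = DMSO wells and 100% = complete loss of bead fluorescence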
# RGS8-Gao confirm: RGS8-Galphao binding modulators, confirmation, biochemical, multiplexed bead flow cytometry, single concentration; shares compounds with RGS16-Gao HTS; bead-based flow cytometry RGS8-Galphao binding, fluorescence; actives lie on both sides; binding response (% of control), % at 10 µM; 1,700 tested, 3% active; in the data active = binding response below about 72% or above about 130%; inactive = in between;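 note: Galphao activated as GDP AlF4 complex before binding bead RGS8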
# RGS7-Gao single: RGS7-Galphao binding modulators, confirmation, biochemical, multiplexed bead flow cytometry, single concentration; shares compounds with RGS16-Gao HTS; bead-based flow cytometry RGS7-Galphao binding; actives lie on both sides; response (percent of control binding), % at 10 µM; 1,700 tested, 7.8% active; AID 1837, 2009; in the data active = response below about 75% or above about 130%; inactive = in between;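 note: fluorescent Galphao activated with GDP and aluminum fluoride binding bead-coupled RGS7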
# RGS16-Gao single: modulators of RGS16-Galphao protein binding, confirmation, biochemical, single concentration, multiplexed bead flow cytometry; response (% of control binding), % at 10 µM; bead-based flow cytometry; actives lie on both sides; AID 1838, 2009; 1,700 tested, 4% active; shares compounds with RGS16-Gao HTS; in the data active = response below about 74% or above about 130%; inactive = in between;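 note: Galphao activated as the GDP aluminium fluoride complex binding bead-coupled RGS16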
# RGS4-Gao single: modulators of RGS4-Galphao protein binding, confirmation, biochemical, single concentration, multiplexed bead flow cytometry. shares compounds with RGS16-Gao HTS. actives lie on both sides. binding response (% of control), % at 10 µM. 1,700 tested, 4% active; in the data active = binding response below about 74% or above about 130%; inactive = in between
# RGS19-Gao single: regulators of RGS19-Galphao binding, confirmation, biochemical, single point, multiplexed bead flow cytometry; 1,700 tested, 5% active; response (percent of control binding), % at 10 µM; shares compounds with RGS16-Gao HTS; bead-based flow cytometry RGS19-Galphao binding; actives lie on both sides; AID 1841, 2009; in the data active = response below about 50% or above about 160%; inactive = in between;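 note: 100% = no compound control and 0% = blank background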
# Target sequence (P09471 whole entry, looked up): as above
# Target sequence (P49795 whole entry, looked up): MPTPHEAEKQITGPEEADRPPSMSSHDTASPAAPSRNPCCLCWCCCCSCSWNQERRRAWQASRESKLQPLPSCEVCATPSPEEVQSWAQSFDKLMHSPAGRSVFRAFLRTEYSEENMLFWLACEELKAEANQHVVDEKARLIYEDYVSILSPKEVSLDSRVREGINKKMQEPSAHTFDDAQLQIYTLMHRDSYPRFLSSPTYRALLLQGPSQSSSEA
# * = called active by the depositor; ? = inconclusive; · = no result shown; [ ] = dose if it differs, or a comment. Most compounds without a hit are left out; they make up all but 1.2% or so of the library. Unless noted, the rule behind the calls is not given here.
SMILES,RGS16-Gao HTS,RGS8-Gao reg,RGS7-Gao,Avidin bead fluor,GSH fluor,RGS4-Gao reg,others
O=c1[nH]c(=S)n(Cc2ccc(F)cc2)c(O)c1/C=N/N1CCCCC1,60.5,99.8,112.3,487*,35,108.3,
CC1CN(c2ccc([N+](=O)[O-])cc2Cl)CCN1 (stereo not drawn),1.8*,9.2*,7.2*,·,15,10.6*,Biotin-avidin=-1.6;RGS8-Gao confirm=97.7;RGS7-Gao single=90.5;RGS16-Gao single=92.0;RGS4-Gao single=95.2;RGS19-Gao single=80.2
O=C(Nc1ccc(Br)cc1)c1nn(C23CC4CC(CC(C4)C2)C3)cc1Br,98.4,97.9,100.7,6,7,100.7,
Nc1c([N+](=O)[O-])cc(F)c(N2CCNCC2)c1Br,40.5,51.9*,39.3*,0,10,44.0*,Biotin-avidin=0.1;RGS8-Gao confirm=104.2;RGS7-Gao single=100.6;RGS16-Gao single=104.0;RGS4-Gao single=99.3;RGS19-Gao single=89.0
CCOP(=S)(OCC)SCC(=O)NC(C)(CC)C(=O)O (stereo not drawn),-104.8*,95.9,93.9,11,9,74.4,RGS4-Gao HTS=74.4*;Biotin-avidin=-0.9;RGS8-Gao confirm=103.9;RGS7-Gao single=106.8;RGS16-Gao single=107.2;RGS4-Gao single=104.6;RGS19-Gao single=92.6
Cc1ccc(C(=O)N[C@@H](C)CN2C3=NC[C@H](Cc4ccccc4)N3C[C@H]2Cc2ccc(O)cc2)cc1Br,76.9,91.0,?,7,·,72.8,
CCOP(=O)(OCC)C(O)c1ccc(OC)cc1 (stereo not drawn),·,·,·,·,·,·,Biotin-avidin=1.3;RGS8-Gao confirm=95.6;RGS7-Gao single=86.7;RGS16-Gao single=92.7;RGS4-Gao single=91.2;RGS19-Gao single=68.6
CN1CCN(c2ccc([N+](=O)[O-])cc2Cl)CC1,97.4,55.4*,48.9*,2,19,78.2,RGS4-Gao HTS=78.2*;Biotin-avidin=-0.5;RGS8-Gao confirm=104.5;RGS7-Gao single=103.0;RGS16-Gao single=102.2;RGS4-Gao single=100.0;RGS19-Gao single=111.4
COP(=O)(NC(=O)C(Cl)(Cl)Cl)OC,106.6,107.4,?,81*,·,115.6,
CC(Cc1ccccc1)[n+]1cc(/N=C(\N)[O-])on1 (stereo not drawn),99.6,103.7,109.1,10,15,111.6,
COc1cccc(C(=O)C2CCCN(Cc3ccc4nsnc4c3)C2)c1 (stereo not drawn),89.1,48.3*,25.6*,2,17,72.3,RGS4-Gao HTS=72.3*;Biotin-avidin=-0.2;RGS8-Gao confirm=108.8;RGS7-Gao single=118.5;RGS16-Gao single=110.9;RGS4-Gao single=107.1;RGS19-Gao single=105.6
COc1ccc(OC)c(N2Cc3ccccc3C2=N)c1,97.1,98.6,98.0,10,13,97.0,
O=c1c2ccccc2nc(Cc2cccc([N+](=O)[O-])c2)n1-c1ccc(O)cc1,95.8,98.9,?,8,·,95.1,
CCC(=NCCN1CCCCC1)c1c(O)n(C)c(=O)n(C)c1=O,114.6,102.8,104.0,15,33,106.6,
O=C(Nc1ccccc1)c1cc([N+](=O)[O-])ccc1N1CCNCC1,95.7,59.5*,?,5,12,89.5,RGS4-Gao HTS=89.5*;Biotin-avidin=-1.9;RGS8-Gao confirm=104.5;RGS7-Gao single=100.6;RGS16-Gao single=104.9;RGS4-Gao single=104.0;RGS19-Gao single=92.7
Cc1c(C(c2ccc(F)cc2)c2c(O)c3ccccc3oc2=O)c(=O)n(-c2ccccc2)n1C (stereo not drawn),84.3,45.6*,37.7*,3,21,67.2,RGS4-Gao HTS=67.2*;Biotin-avidin=0.1;RGS8-Gao confirm=107.6;RGS7-Gao single=110.0;RGS16-Gao single=112.9;RGS4-Gao single=106.5;RGS19-Gao single=112.0
O=P(Nc1ccccc1)(Nc1ccccc1)Oc1ccccc1,10.5*,62.3,81.2,5,30,80.5,RGS4-Gao HTS=80.5*;Biotin-avidin=0.4;RGS8-Gao confirm=99.4;RGS7-Gao single=105.9;RGS16-Gao single=102.5;RGS4-Gao single=104.8;RGS19-Gao single=105.5
O=C(O)CC1OCC=C2CN3CCC45C6=CC(=O)C(=O)C([N+](=O)[O-])=C6NC4C1C2CC35 (stereo not drawn),47.3,69.1,?,2,·,46.1*,Biotin-avidin=-1.1;RGS8-Gao confirm=99.5;RGS7-Gao single=97.3;RGS16-Gao single=97.5;RGS4-Gao single=101.3;RGS19-Gao single=98.3
COc1ccc(C(c2c(O)c3ccccc3oc2=O)c2c(C)n(C)n(-c3ccccc3)c2=O)cc1 (stereo not drawn),91.8,100.0,93.8,13,23,95.8,
COc1ccc(NP(=O)(Nc2ccc(OC)cc2)Oc2ccccc2)cc1,105.6,98.0,104.0,23,15,99.8,
CC1CN(c2cc([N+](=O)[O-])ccc2Cl)CC(C)N1 (stereo not drawn),100.1,98.4,100.9,10,29,101.9,
Cc1cc(C=O)c(C)n1C1CC1,99.1,98.6,95.6,10,23,100.0,
CC(C)n1cc(C(=O)N(CC(=O)NC2CCCC2)Cc2ccccc2)cn1,106.4,104.3,126.9,68*,22,107.2,
COc1cc2c(cc1OC)C(C(=O)N(C)C1CCCCC1)C1CCCCN1C2=O (stereo not drawn),108.7,102.2,101.4,14,5,99.8,
C/C(=N\Nc1ccccc1)c1c(O)n(C)c(=O)n(C)c1=O,101.0,101.5,106.2,5,10,100.6,
c1ccc(CCn2nnnc2CN2CCC(n3nnc4ccccc43)CC2)cc1,433.9,161.1*[activator],128.4,6,7,130.6,RGS4-Gao HTS=130.6*;Biotin-avidin=-1.2;RGS8-Gao confirm=104.8;RGS7-Gao single=104.9;RGS16-Gao single=105.2;RGS4-Gao single=102.8;RGS19-Gao single=106.2
CCOC(=O)N1CCC(NC(=O)CCc2nc(C3=CCN(C)CC3)no2)CC1,109.5,101.1,189.7*[activator],166*,23,124.9,RGS4-Gao HTS=124.9*
CN(C)c1ccc(/C=C2/C(=N\O)C3CCN2CC3)cc1,99.6,101.1,?,3,·,102.5,
CC(Cc1ccccc1)[n+]1cc(/N=C(\[O-])Nc2ccccc2)on1 (stereo not drawn),102.8,102.5,110.2,57*,26,102.5,
CC(C)N1C(=O)CC2(CC[N+](C)(CCOC(=O)C(O)(c3ccccc3)c3ccccc3)CC2)C1=O (stereo not drawn),24.7*,32.0*,26.7*,4,34,32.2*,Biotin-avidin=3.1;RGS8-Gao confirm=103.6;RGS7-Gao single=102.3;RGS16-Gao single=101.2;RGS4-Gao single=101.6;RGS19-Gao single=84.6
